# From article PMC7862700, “An all-to-all approach to the identification of sequence-specific readers for epigenetic DNA modifications on cytosine”
# Assays:
# Experiment in all cases: DAPPL (digital affinity profiling via proximity ligation, sequencing); 10 mM Tris-HCl pH 7.5, 50 mM NaCl, 1 mM DTT, 4% glycerol, room temperature, 30 min; GST-TFs on glutathione beads, 16-mer random dsDNA library, 0.1% formaldehyde crosslink after washing; high values mean tight binding
# [1] = target: T1, FLI1 (Homo sapiens, UniProt Q01543 1-452); conditions: protein: recombinant; tags: N-terminal GST; dsDNA, one strand shown
# T1 sequence: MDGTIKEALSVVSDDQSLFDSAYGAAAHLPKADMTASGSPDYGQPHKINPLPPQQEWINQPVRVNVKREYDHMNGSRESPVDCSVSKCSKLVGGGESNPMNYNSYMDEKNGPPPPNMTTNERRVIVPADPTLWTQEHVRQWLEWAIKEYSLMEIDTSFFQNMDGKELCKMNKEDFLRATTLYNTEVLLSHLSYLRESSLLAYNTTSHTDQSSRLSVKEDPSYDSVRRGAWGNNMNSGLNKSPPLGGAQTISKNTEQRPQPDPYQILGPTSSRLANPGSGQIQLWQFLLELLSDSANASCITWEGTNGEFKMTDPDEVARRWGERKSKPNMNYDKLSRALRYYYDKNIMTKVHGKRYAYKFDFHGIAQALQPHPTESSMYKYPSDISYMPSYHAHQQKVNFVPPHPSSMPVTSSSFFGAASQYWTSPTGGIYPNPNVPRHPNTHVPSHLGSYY
# Procedure, shortened: (§1)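 Sequencing on an Illumina NextSeq500 followed washing, crosslinking with 0.1% formaldehyde, proximity ligation (BsaI/T4 ligase, 1 h, 37 °C) and PCR amplification of pools that had been incubated for 30 min at room temperature with 200 nmole of a random double-stranded 16-mer DNA library in Tris/NaCl/DTT/glycerol buffer. Each pool held DNA-barcoded human transcription factors, expressed in yeast as GST fusions and captured on glutathione beads, plus a tag-only sample. Binding signal is a hexamer's read frequency for a factor divided by its frequency in the tag-only sample.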
# [2] = target: T2, ELK1 (Homo sapiens, UniProt P19419 1-428); conditions: protein: recombinant; tags: N-terminal GST; dsDNA, one strand shown
# T2 sequence: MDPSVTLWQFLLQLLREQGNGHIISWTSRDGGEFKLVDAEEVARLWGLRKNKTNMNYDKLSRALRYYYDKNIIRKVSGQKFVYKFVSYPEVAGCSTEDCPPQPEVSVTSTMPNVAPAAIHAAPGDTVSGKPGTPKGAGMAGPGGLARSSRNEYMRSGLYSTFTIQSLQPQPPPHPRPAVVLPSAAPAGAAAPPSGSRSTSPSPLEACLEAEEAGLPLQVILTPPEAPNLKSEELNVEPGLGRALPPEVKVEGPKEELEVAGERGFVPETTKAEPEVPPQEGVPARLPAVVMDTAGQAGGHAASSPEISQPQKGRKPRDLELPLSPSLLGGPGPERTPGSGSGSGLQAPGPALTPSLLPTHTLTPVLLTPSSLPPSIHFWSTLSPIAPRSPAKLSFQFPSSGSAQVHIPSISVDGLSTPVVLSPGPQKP
# Procedure, shortened: as §1
# [3] = target: T3, GABPA (Homo sapiens, UniProt Q06546 1-454); conditions: protein: recombinant; tags: N-terminal GST; dsDNA, one strand shown
# T3 sequence: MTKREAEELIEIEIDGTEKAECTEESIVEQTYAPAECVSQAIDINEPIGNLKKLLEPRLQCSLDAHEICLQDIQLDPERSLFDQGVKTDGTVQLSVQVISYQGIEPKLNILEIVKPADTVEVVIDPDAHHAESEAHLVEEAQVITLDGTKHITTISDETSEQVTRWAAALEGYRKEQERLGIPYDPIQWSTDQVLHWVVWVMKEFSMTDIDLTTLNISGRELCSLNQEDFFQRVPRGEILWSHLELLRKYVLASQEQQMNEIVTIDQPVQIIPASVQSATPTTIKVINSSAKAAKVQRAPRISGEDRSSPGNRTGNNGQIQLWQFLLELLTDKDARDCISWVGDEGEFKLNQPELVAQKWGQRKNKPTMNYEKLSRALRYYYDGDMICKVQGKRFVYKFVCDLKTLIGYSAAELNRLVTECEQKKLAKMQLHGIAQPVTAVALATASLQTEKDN
# Procedure, shortened: as §1
# [4] = target: T4, ERG (Homo sapiens, UniProt P11308 1-479); conditions: protein: recombinant; tags: N-terminal GST; dsDNA, one strand shown
# T4 sequence: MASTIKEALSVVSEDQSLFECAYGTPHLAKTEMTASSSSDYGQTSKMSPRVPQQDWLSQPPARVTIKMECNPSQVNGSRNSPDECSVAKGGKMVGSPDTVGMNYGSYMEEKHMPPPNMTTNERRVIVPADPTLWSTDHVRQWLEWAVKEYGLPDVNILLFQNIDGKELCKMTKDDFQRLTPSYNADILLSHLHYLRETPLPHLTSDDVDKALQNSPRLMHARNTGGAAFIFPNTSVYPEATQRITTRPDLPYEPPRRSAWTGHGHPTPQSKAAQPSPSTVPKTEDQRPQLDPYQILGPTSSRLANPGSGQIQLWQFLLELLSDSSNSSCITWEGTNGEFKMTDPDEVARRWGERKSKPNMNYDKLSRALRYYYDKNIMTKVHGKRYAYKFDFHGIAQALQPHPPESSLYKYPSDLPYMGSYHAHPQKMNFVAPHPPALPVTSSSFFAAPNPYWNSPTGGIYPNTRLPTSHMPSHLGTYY
# Procedure, shortened: as §1
# [5] = target: ELF1 (Homo sapiens, UniProt P32519 1-619); conditions: protein: recombinant; tags: N-terminal GST; dsDNA, one strand shown
# Procedure, shortened: as §1
# [6] = target: T5, EHF (Homo sapiens, UniProt Q9NZC4 1-300); conditions: protein: recombinant; tags: N-terminal GST; dsDNA, one strand shown
# T5 sequence: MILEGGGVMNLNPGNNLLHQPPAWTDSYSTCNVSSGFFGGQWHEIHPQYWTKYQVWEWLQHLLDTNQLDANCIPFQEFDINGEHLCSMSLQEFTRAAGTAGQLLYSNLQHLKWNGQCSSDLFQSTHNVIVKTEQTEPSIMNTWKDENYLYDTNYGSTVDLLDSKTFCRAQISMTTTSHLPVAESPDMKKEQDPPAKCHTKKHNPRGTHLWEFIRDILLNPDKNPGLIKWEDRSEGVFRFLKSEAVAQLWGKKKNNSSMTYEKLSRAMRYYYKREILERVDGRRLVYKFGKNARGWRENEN
# Procedure, shortened: as §1
# [7] = target: SPI1 (Homo sapiens, UniProt P17947 1-270); conditions: protein: recombinant; tags: N-terminal GST; dsDNA, one strand shown
# Procedure, shortened: as §1
# [8] = target: SPIB (Homo sapiens, UniProt Q01892 1-262); conditions: protein: recombinant; tags: N-terminal GST; dsDNA, one strand shown
# Procedure, shortened: as §1
# [9] = target: T6, ELK3 (Homo sapiens, UniProt P41970 1-407); conditions: protein: recombinant; tags: N-terminal GST; dsDNA, one strand shown
# T6 sequence: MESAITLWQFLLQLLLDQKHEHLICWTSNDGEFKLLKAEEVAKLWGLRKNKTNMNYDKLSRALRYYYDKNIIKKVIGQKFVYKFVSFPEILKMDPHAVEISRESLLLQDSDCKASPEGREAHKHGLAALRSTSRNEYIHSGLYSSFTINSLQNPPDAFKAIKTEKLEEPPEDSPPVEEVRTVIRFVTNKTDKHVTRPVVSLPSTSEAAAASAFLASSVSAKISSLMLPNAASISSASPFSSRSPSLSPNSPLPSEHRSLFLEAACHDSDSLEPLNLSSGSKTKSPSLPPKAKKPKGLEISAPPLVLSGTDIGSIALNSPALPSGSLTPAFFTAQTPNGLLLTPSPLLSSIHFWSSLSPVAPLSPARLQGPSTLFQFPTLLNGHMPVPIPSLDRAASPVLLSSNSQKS
# Procedure, shortened: as §1
# [10] = target: T7, FEV (Homo sapiens, UniProt Q99581 1-238); conditions: protein: recombinant; tags: N-terminal GST; dsDNA, one strand shown
# T7 sequence: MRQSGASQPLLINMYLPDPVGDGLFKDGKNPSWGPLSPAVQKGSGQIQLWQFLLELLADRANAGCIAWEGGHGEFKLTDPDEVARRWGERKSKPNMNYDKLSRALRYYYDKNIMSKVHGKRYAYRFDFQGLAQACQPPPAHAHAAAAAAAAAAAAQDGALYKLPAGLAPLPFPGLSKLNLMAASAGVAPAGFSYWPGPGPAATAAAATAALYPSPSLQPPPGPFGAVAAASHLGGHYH
# Procedure, shortened: as §1
# [11] = target: ETV5 (Homo sapiens, UniProt P41161 1-510); conditions: protein: recombinant; tags: N-terminal GST; dsDNA, one strand shown
# Procedure, shortened: as §1
# [12] = target: HSF1 (Homo sapiens, UniProt Q00613 1-529); conditions: protein: recombinant; tags: N-terminal GST; chain copies: 3; dsDNA, one strand shown
# Procedure, shortened: as §1
# [13] = target: T8, SPIC (Homo sapiens, UniProt Q8N5J4 1-248); conditions: protein: recombinant; tags: N-terminal GST; dsDNA, one strand shown
# T8 sequence: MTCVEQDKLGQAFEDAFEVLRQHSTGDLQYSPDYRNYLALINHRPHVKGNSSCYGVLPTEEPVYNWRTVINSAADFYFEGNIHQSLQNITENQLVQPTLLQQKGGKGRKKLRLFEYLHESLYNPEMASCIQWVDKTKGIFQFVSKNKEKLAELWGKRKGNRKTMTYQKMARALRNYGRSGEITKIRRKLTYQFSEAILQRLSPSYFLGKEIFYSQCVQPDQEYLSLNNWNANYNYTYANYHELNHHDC
# Procedure, shortened: as §1
# [14] = target: ELF4 (Homo sapiens, UniProt Q99607 1-663); conditions: protein: recombinant; tags: N-terminal GST; dsDNA, one strand shown
# Procedure, shortened: as §1
# [15] = target: T9, ELK4 (Homo sapiens, UniProt P28324-2 1-405); conditions: protein: recombinant; tags: N-terminal GST; dsDNA, one strand shown
# T9 sequence: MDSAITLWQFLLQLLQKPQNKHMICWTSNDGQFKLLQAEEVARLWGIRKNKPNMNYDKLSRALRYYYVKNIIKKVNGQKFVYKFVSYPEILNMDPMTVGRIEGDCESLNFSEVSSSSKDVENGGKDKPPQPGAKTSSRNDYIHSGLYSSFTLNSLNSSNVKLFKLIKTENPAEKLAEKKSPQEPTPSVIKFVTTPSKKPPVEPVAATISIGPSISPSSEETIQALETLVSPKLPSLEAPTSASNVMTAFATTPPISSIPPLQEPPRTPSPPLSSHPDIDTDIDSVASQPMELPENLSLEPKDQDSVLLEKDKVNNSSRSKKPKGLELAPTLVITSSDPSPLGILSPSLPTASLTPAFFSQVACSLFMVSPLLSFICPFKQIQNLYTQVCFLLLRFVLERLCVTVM
# Procedure, shortened: as §1
# [16] = target: T10, ETV2 (Homo sapiens, UniProt O00321 1-342); conditions: protein: recombinant; tags: N-terminal GST; dsDNA, one strand shown
# T10 sequence: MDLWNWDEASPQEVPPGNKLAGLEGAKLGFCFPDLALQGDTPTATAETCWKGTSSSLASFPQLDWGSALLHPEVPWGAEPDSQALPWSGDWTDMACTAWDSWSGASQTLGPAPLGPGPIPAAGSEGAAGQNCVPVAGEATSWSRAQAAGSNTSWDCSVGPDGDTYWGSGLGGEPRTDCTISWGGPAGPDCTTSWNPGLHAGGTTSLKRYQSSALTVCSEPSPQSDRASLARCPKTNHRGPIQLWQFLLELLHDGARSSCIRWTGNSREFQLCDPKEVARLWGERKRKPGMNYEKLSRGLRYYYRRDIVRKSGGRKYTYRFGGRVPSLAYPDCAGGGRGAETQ
# Procedure, shortened: as §1
# [17] = target: T11, ELF3 (Homo sapiens, UniProt P78545 1-371); conditions: protein: recombinant; tags: N-terminal GST; dsDNA, one strand shown
# T11 sequence: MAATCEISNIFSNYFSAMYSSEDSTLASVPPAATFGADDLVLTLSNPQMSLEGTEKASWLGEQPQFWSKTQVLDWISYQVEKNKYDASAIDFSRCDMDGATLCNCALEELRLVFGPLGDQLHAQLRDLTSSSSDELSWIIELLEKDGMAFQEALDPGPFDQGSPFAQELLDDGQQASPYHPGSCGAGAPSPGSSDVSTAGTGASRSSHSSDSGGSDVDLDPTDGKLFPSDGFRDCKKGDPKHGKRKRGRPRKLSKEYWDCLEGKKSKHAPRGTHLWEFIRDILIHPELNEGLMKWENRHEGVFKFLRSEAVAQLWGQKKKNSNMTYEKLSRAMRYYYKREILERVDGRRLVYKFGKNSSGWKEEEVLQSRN
# Procedure, shortened: as §1
# [18] = target: CRX (Homo sapiens, UniProt O43186 1-299); conditions: protein: recombinant; tags: N-terminal GST; dsDNA, one strand shown
# Procedure, shortened: as §1
# [19] = target: ETV1 (Homo sapiens, UniProt P50549 1-477); conditions: protein: recombinant; tags: N-terminal GST; dsDNA, one strand shown
# Procedure, shortened: as §1
# Chain of SPIB (Q01892 whole entry): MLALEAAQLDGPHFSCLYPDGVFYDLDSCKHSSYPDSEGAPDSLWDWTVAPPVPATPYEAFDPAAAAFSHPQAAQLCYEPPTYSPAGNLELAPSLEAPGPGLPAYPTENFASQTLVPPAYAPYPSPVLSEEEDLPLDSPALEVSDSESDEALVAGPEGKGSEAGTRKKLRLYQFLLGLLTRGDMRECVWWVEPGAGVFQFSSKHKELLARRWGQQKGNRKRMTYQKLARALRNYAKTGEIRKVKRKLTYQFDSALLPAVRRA
# Chain of ETV5 (P41161 whole entry): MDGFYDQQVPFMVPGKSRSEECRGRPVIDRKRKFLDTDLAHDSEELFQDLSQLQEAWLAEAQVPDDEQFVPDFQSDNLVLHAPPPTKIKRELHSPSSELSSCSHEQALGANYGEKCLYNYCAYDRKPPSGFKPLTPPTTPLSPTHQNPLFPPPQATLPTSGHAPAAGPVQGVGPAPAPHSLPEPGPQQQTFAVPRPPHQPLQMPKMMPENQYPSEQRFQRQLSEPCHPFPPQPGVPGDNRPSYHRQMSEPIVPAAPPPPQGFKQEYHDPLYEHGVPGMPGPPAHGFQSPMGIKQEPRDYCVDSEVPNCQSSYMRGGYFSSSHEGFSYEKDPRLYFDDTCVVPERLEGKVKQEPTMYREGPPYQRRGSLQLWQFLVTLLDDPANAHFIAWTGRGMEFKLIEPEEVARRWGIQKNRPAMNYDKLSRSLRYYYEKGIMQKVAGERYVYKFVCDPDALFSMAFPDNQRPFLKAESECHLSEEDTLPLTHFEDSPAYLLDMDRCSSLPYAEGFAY
# Chain of HSF1 (Q00613 whole entry): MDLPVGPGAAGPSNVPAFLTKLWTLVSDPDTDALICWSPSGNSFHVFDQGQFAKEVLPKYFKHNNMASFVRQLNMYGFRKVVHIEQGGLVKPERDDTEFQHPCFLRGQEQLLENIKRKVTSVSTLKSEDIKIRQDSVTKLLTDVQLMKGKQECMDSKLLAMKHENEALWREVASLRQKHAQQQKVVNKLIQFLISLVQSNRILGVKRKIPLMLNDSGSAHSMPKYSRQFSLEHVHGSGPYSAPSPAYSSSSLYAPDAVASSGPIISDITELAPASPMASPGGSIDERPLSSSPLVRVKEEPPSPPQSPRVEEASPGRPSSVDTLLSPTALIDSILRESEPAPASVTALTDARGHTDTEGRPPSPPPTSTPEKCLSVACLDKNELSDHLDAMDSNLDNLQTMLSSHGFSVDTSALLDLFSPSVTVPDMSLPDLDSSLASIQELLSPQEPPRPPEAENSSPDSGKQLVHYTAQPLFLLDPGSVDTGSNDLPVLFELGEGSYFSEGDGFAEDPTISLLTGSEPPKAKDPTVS
# Chain of CRX (O43186 whole entry): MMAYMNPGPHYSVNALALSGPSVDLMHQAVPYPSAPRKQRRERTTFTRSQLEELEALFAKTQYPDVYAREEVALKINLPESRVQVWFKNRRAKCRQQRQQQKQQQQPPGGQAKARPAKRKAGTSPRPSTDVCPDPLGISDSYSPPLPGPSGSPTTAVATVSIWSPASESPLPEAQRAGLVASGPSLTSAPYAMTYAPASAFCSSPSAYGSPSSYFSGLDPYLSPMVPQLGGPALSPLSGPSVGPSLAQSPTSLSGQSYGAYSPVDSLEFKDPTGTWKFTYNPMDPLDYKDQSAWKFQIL
# Chain of ELF1 (P32519 whole entry): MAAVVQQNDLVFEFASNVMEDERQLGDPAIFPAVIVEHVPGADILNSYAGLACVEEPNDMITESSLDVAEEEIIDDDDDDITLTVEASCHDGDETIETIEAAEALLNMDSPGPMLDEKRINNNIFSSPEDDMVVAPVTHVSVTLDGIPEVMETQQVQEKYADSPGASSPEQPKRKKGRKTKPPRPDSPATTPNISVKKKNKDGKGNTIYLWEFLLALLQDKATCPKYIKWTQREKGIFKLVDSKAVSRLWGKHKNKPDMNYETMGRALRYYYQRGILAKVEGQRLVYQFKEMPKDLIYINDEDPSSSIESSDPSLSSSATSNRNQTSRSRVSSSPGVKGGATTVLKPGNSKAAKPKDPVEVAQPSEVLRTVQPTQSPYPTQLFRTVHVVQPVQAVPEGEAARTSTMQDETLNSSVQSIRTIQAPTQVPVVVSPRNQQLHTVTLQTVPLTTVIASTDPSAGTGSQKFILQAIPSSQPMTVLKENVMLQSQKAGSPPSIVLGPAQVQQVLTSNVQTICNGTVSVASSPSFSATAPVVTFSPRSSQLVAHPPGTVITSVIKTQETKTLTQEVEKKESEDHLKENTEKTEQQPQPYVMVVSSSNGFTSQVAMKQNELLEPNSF
# Chain of ELF4 (Q99607 whole entry): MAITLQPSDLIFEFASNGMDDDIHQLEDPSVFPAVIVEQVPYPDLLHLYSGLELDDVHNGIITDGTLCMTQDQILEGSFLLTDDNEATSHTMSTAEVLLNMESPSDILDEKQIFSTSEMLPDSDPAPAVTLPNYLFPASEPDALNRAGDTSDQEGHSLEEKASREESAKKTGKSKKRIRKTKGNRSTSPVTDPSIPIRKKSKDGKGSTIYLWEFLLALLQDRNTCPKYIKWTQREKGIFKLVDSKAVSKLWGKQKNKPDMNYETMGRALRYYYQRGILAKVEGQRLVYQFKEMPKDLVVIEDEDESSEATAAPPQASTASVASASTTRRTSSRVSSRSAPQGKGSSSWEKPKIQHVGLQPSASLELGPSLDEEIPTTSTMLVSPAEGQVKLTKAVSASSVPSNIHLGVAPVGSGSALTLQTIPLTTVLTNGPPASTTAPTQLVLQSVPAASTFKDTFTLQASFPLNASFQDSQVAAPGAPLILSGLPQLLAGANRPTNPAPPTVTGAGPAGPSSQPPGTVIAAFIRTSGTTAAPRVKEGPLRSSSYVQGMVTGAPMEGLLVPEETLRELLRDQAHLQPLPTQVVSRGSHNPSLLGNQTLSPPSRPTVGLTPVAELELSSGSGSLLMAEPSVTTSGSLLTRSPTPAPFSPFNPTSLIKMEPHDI
# Chain of ETV1 (P50549 whole entry): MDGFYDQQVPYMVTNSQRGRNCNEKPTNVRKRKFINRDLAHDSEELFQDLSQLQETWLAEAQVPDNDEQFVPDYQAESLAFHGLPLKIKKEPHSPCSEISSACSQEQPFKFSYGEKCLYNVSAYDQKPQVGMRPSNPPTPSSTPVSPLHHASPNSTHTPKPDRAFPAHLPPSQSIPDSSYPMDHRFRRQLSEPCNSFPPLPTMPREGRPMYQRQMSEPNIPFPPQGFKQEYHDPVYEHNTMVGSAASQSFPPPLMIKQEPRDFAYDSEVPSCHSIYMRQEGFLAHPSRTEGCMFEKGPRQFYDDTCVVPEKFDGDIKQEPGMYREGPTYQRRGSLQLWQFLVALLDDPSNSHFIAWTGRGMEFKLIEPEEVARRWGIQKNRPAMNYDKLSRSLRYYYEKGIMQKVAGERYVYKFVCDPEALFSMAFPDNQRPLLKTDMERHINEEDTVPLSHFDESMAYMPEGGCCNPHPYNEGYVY
sequence,measurement,setting,value
TATCGT,binding signal,[1],"1.18 fold enrichment (6-mer frequency, TF over GST control)"
same,binding signal,[2],"1.28 fold enrichment (6-mer frequency, TF over GST control)"
same,binding signal,[3],"1.04 fold enrichment (6-mer frequency, TF over GST control)"
same,binding signal,[4],"1.14 fold enrichment (6-mer frequency, TF over GST control)"
same,binding signal,[5],"1.14 fold enrichment (6-mer frequency, TF over GST control)"
same,binding signal,[6],"1.1 fold enrichment (6-mer frequency, TF over GST control)"
same,binding signal,[7],"1.07 fold enrichment (6-mer frequency, TF over GST control)"
same,binding signal,[8],"1.2 fold enrichment (6-mer frequency, TF over GST control)"
same,binding signal,[9],"1.18 fold enrichment (6-mer frequency, TF over GST control)"
same,binding signal,[10],"1.05 fold enrichment (6-mer frequency, TF over GST control)"
same,binding signal,[11],"1.12 fold enrichment (6-mer frequency, TF over GST control)"
same,binding signal,[12],"1.17 fold enrichment (6-mer frequency, TF over GST control)"
same,binding signal,[13],"1.09 fold enrichment (6-mer frequency, TF over GST control)"
same,binding signal,[14],"1.07 fold enrichment (6-mer frequency, TF over GST control)"
same,binding signal,[15],"1.13 fold enrichment (6-mer frequency, TF over GST control)"
same,binding signal,[16],"1.16 fold enrichment (6-mer frequency, TF over GST control)"
same,binding signal,[17],"1.15 fold enrichment (6-mer frequency, TF over GST control)"
same,binding signal,[18],"1.28 fold enrichment (6-mer frequency, TF over GST control)"
same,binding signal,[19],"1.21 fold enrichment (6-mer frequency, TF over GST control)"
